According to the supplement of paper PMC12636033:
± gives the standard deviation of the averaged measurements. Whole data set: some 33,000 sequences, median “E-score (rank enrichment, -0.5 to 0.5)” near -0.0075, cut for the highest 2% near 0.23. The sample holds the highest values, similar sequences and a random draw of the others, so the mix is not that of the screen.

What follows are sequences tested on WT Max(13-93) synthetic (M65Nle) (assay: PBM 8-mer E-score (E-score (rank enrichment, -0.5 to 0.5)); higher = stronger preferential binding).
Protocol: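 Protein binding microarray (universal PBM chip covering all 10-mers in fixed probe flanks) with chemically synthesized human Max(13-93) bHLH-LZ analogs (not full-length Max) bearing noncanonical residues (hArg, Tha, Aib, Nle at 65) and aromatic Cys staples. Read-out per 8-mer (and its reverse complement): E-score (rank-based enrichment, -0.5 to 0.5) and Z-score of median probe intensity.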

Sequence	PBM 8-mer E-score
CCTAGTCA	-0.0758 ± 0.01
AATTAATA	0.243 ± 0.094
CCGACCAG	-0.175 ± 0.0087
AAGTGGCT	0.0496 ± 0.069
CGATATAC	0.0759 ± 0.16
ACTCTCTG	-0.0092 ± 0.11
CCGTAGCC	-0.216 ± 0.071
ACATGTGA	0.389 ± 0.00049
GCGTTATA	0.108 ± 0.025
CCTTCTTA	0.0525 ± 0.12
AATCATGC	0.168 ± 0.0099
CAAGCATC	0.00917 ± 0.063
CGTGCACA	0.176 ± 0.0077
CAAACATG	0.17 ± 0.13
AAAGTATA	0.282 ± 0.045
TAAAAAAA	0.123 ± 0.0092
GTTTTGCA	0.108 ± 0.019
GTAGCACA	-0.0865 ± 0.011
AATCAACA	0.283 ± 0.051
AACGTGGG	0.215 ± 0.03
AACCTCAT	0.156 ± 0.065
CACGCGCG	0.224 ± 0.034
CGGAACAG	-0.184 ± 0.097
AACAGTTG	-0.0604 ± 0.064
AAAAGTAC	0.155 ± 0.029
AATTAATC	0.0672 ± 0.11

Sequence	PBM 8-mer E-score
TGTATTAA	0.173 ± 0.026
CATCTTCG	-0.0197 ± 0.078
CTAACACA	0.121 ± 0.13
CCGCCCCC	-0.124 ± 0.051
AACAATGC	0.161 ± 0.14
AGGGTGCC	-0.11 ± 0.043
CGAATCTA	-0.0418 ± 0.067
CTCAAAGC	-0.0195 ± 0.016
ACATGTTC	0.246 ± 0.016
TGGGACAA	0.233 ± 0.12
GAAGTAGA	0.0186 ± 0.0018
ACGTTCGA	-0.101 ± 0.043
ATTGCCTC	0.0622 ± 0.064
GAAGTTCC	-0.122 ± 0.051
GCATGACA	0.2006 ± 0.0015
ATAATACG	0.179 ± 0.092
TTACACAA	0.00996 ± 0.084
GCAACCAA	0.00549 ± 0.078
TATGTGCA	0.16 ± 0.02
ATAACGTG	0.261 ± 0.046
CGTATCCC	-0.27 ± 0.076
AAATGGTA	0.253 ± 0.056
ATAAAGCA	0.264 ± 0.046
CATATGCG	0.252 ± 0.015
CCCTTCTA	0.2 ± 0.016
CTGCACGC	0.167 ± 0.037

Sequence	PBM 8-mer E-score
GCATATGC	0.245 ± 0.008
GACGTGAA	-0.138 ± 0.057
ACGTGAGT	0.327 ± 0.035
CAATAAAC	0.139 ± 0.04
AAGGTGCT	0.0391 ± 0.026
CGCTTCCG	-0.206 ± 0.041
ACAACGTC	-0.0474 ± 0.05
CCAATGTA	-0.0337 ± 0.034
ACGTGGTG	0.392 ± 0.024
GTAATCAC	-0.0619 ± 0.076
AGTTATAA	0.132 ± 0.08
AAGACAAT	0.228 ± 0.075
ACCTAGCT	-0.036 ± 0.038
GTGTCTGA	0.00783 ± 0.11
CTGATCAG	-0.107 ± 0.14
CAATATTA	0.157 ± 0.12
CACTCCAA	-0.103 ± 0.025
TATATTAA	0.213 ± 0.011
AATATACA	0.246 ± 0.052
TATGACGA	0.0259 ± 0.072
GAAGGAGC	-0.0442 ± 0.0094
ACGTGTCA	0.3263 ± 0.0031
ACCGTTGA	-0.15 ± 0.014
CTTAAATA	0.139 ± 0.023
TCGGTAAA	0.0761 ± 0.071
CTTGGGAC	-0.183 ± 0.081

Sequence	PBM 8-mer E-score
CACTTAGG	-0.0583 ± 0.16
CATGCTAG	0.241 ± 0.034
ATATATGA	0.0913 ± 0.21
TAATAACA	0.131 ± 0.0072
CACGCATG	0.184 ± 0.066
GTAAAACA	0.142 ± 0.14
CTGGGTAC	-0.201 ± 0.15
AATATTAT	0.285 ± 0.026
CGTGGAAG	0.176 ± 0.0075
ATGTTTGG	0.147 ± 0.042
GTGGGATA	0.163 ± 0.018
AGATACAG	0.134 ± 0.061
CTATATGA	0.0892 ± 0.063
AACAATTG	0.128 ± 0.05
GATCTCGA	-0.159 ± 0.022
CGCGCAAG	-0.09 ± 0.021
CCAAAACC	0.0915 ± 0.13
ACACAGAC	0.00286 ± 0.095
GAATGACA	0.0853 ± 0.076
CTTAATGA	0.0202 ± 0.07
AGCGTGTA	0.11 ± 0.018
AAGCATGG	0.219 ± 0.031
TCGCTGCA	-0.149 ± 0.09
AAATCGAT	-0.116 ± 0.11
AGTTATTA	0.245 ± 0.038
CGCACTGA	-0.179 ± 0.032

Sequence	PBM 8-mer E-score
CGCGTGCC	0.124 ± 0.062
ATATCATA	0.184 ± 0.031
CCACTTAG	0.00666 ± 0.08
GCAGGATA	-0.184 ± 0.065
CCCAGTTA	-0.0517 ± 0.012
GCAGAAGC	-0.118 ± 0.075
AAACTACC	0.0484 ± 0.067
ATGAATGA	0.126 ± 0.034
ACCAATAT	0.175 ± 0.057
GCAAACAC	0.156 ± 0.07
CACACGAA	0.272 ± 0.054
ACATGTGG	0.36 ± 0.049
ATAAAGTG	0.188 ± 0.078
AACACGCA	0.134 ± 0.0072
GATAAAAA	0.242 ± 0.021
AGCATGCG	0.326 ± 0.055
CATGTGTA	0.357 ± 0.029
CCATATCA	0.0654 ± 0.064
GTATTCAC	0.0929 ± 0.016
CCCCCAGG	-0.289 ± 0.17
ACCCTTAC	0.0907 ± 0.047
CGAACTTC	-0.102 ± 0.023
AATAATGG	0.044 ± 0.046
ACGTGCCT	0.252 ± 0.0048
CGATCCAG	-0.318 ± 0.024
AATGCACA	0.128 ± 0.055

Sequence	PBM 8-mer E-score
GTGATGTA	0.239 ± 0.0057
ATACAAAG	0.0198 ± 0.057
CGGGTCAA	-0.125 ± 0.03
ACCATGCA	0.221 ± 0.0057
ATCGCTCC	-0.0658 ± 0.15
CACGTGGA	0.4856 ± 0.0019
CTACATAA	0.0655 ± 0.2
GAAACAAA	0.238 ± 0.025
TAAAATAA	0.15 ± 0.0044
AATTTCTA	0.172 ± 0.047
ATGTTTAA	0.22 ± 0.078
GTCCTTAA	0.063 ± 0.0053
AATACAAT	0.0116 ± 0.074
CATGACAC	0.29 ± 0.036
CCGACACA	-0.052 ± 0.075
ATATAAAC	0.249 ± 0.1
ATCACACA	0.266 ± 0.071
ACGTAACC	0.109 ± 0.1
ATATGATG	0.19 ± 0.03
GAATACGC	0.0909 ± 0.01
ACATGTCG	0.14 ± 0.052
AAACACGT	0.329 ± 0.093
CCTCCCAA	0.0602 ± 0.2
AATTAAGC	0.0692 ± 0.079
GTATGTAA	0.288 ± 0.0084
AATCATCT	-0.0255 ± 0.056

Sequence	PBM 8-mer E-score
CTCGATAA	-0.0814 ± 0.087
AAACCCTG	0.124 ± 0.14
TATAACAA	0.24 ± 0.026
AATGTCAA	0.0117 ± 0.23
AAGGCTCT	-0.0744 ± 0.037
AGGGGAAT	0.0772 ± 0.04
CTTTGAAA	0.0996 ± 0.023
CAGCGGGA	-0.165 ± 0.016
CATATTAA	0.306 ± 0.014
AGGCCCTC	0.00332 ± 0.043
GGAGGGTA	0.0987 ± 0.018
CAAAACAC	0.073 ± 0.066
GAACATGC	0.164 ± 0.015
ACACGTAC	0.159 ± 0.044
AATAGAGT	0.0159 ± 0.021
AACGTTCT	0.0268 ± 0.08
CCGACGTA	-0.103 ± 0.022
AATACATT	0.132 ± 0.098
CCTCAGGC	-0.057 ± 0.056
AGGTGACC	-0.1467 ± 0.00024
AAGGTCGG	-0.014 ± 0.081
CTCGCGTC	-0.0607 ± 0.017
CACCTAAC	-0.189 ± 0.12
AGGCGAAG	-0.078 ± 0.072
TCGGGCCA	-0.185 ± 0.0072
AACATGCG	0.221 ± 0.0062

Sequence	PBM 8-mer E-score
ACGTGTTC	0.278 ± 0.11
AACATGTA	0.23 ± 0.087
GATGCATA	0.0327 ± 0.027
ATCGTGTA	0.0318 ± 0.041
CCATACAG	-0.026 ± 0.18
GCCTCCCA	-0.155 ± 0.12
TCTAATAA	0.272 ± 0.069
ATAGTCTC	0.0149 ± 0.021
CAGAACCA	-0.0491 ± 0.0095
AGGGCACT	-0.053 ± 0.033
GCGTTCGA	-0.0763 ± 0.0099
CATACATA	0.17 ± 0.086
ACATTGTG	0.26 ± 0.054
CATCATGA	0.0797 ± 0.1
ACAAACAA	0.112 ± 0.0055
CTAATGGA	-0.125 ± 0.0031
ACACACGG	-0.09 ± 0.023
ATCTAATG	-0.0696 ± 0.071
AGAAGTAG	0.0117 ± 0.017
ACATTGTA	0.153 ± 0.06
CACGTGGC	0.4858 ± 0.0018
CATCATTA	0.238 ± 0.034
GTGCACAA	-0.0677 ± 0.047
AATGAATC	-0.141 ± 0.014
ATTAGGCG	-0.0541 ± 0.021
ACGTCGGA	-0.0798 ± 0.0092

Sequence	PBM 8-mer E-score
TCGTGGCA	0.219 ± 0.1
GGCGCCAC	-0.0393 ± 0.073
GGTTTCAA	0.077 ± 0.0057
AATAGAGG	0.00232 ± 0.055
ATTTAAAC	0.263 ± 0.046
ACGTGCAG	0.325 ± 0.063
AGCATGCA	0.335 ± 0.016
TGTGTTAA	0.226 ± 0.034
CACAACAC	0.162 ± 0.014
AGCATGGG	0.128 ± 0.096
GATGTCAA	0.0342 ± 0.06
AGCACATA	0.0511 ± 0.0046
AATATGAC	0.201 ± 0.057
CTACACGA	-0.00142 ± 0.052
ACAAAATA	0.209 ± 0.054
CCACATCG	-0.114 ± 0.056
CTAGTGGC	-0.019 ± 0.044
GACGTGCC	-0.0759 ± 0.054
GTGGACAA	0.236 ± 0.0099
